In the library only some 21% were active in any assay of this set; here they are far more common.
ELG1 repair inh = qHTS screen for small molecules that inhibit ELG1-dependent DNA repair in human embryonic kidney (HEK293T) cells expressing luciferase-tagged ELG1 | hit rate 2.3% among 330,000 | AID 504467, 2011 | HEK293T ELG1-luciferase reporter, luminescence, 16 h; DNA damage induced by 5-fluorouridine | Potency, µM (highest dose often 46.1 µM), without a hit: at the top dose activity change, negative = inhibition, most hits filed as inhibitors; note: potency is the fitted concentration of half-maximal effect; nearly all actives have a fitted effect of over 55% in size
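Luminescence from the luciferase reporter, measured 30 min after ONE-Glo reagent at room temperature, was the read-out. Beforehand, 2,000 cells per well were exposed for 16 hr at 37 °C to 5-fluorouridine together with compound or vehicle.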
DT40 TDP1 CPT = qHTS for Inhibitors of human tyrosyl-DNA phosphodiesterase 1 (TDP1): qHTS in cells in presence of CPT; chicken DT40 Tdp1-/-;hTDP1 cells + 20 nM CPT, ATP luminescence, 48 h; Potency, µM (highest dose often 46.2 µM), without a hit: top-dose activity change, negative = growth inhibition, usual class: inhibitors; hit rate 12% among 420,000; AID 686979, 2013; note: potency is the fitted concentration of half-maximal effect; nearly all actives have a fitted effect of over 55% in size
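Chicken DT40 Tdp1-/- cells complemented with human TDP1, 400 cells/well, exposed to compounds plus 20 nM camptothecin for at least 48 h at 37 C; viability read as ATP content by CellTiter-Glo luminescence.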
IL-1B inflam inh = qHTS for Inhibitors of Inflammasome Signaling: IL-1-beta AlphaLISA Primary Screen. hit rate 4.7% among 360,000. THP-1 LPS/ATP IL-1B secretion, AlphaLISA, 16 h; stronger effect = lower value. activity change, % at 57.5 µM; in the data active = activity change below about -50%; inconclusive = mostly about -30% to -49%
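THP-1 cells pretreated 1 hr with compounds (up to 57.5 uM final), then stimulated with LPS (250 ng/mL final) plus ATP (1.25 mM final); secreted IL-1B measured by AlphaLISA after 16 hr, decreased signal indicating inhibition.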
Gal4-VP16 FLuc = VP16 counterscreen qHTS for inhibitors of ROR gamma transcriptional activity. Drosophila S2 Gal4-VP16 UAS-luciferase, luminescence, 20 h. Potency, µM (doses to about 53.6 µM), for the others: at the top dose activity, negative = inhibition, most hits filed as inhibitors. hit rate 3.5% among 310,000;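 note: Gal4-VP16 expression switched on by copper sulfate through the metallothionein promoter; potency is the fitted concentration of half-maximal effect; nearly all actives have a fitted effect of over 50% in size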
TDP1 cell noCPT = qHTS for Inhibitors of human tyrosyl-DNA phosphodiesterase 1 (TDP1): qHTS in cells in absence of CPT; DT40 Tdp1-/- hTDP1 cells, no CPT, ATP luminescence, 48 h; Potency, µM (top dose mostly 46.2 µM), for the others: at the highest dose activity change, negative = growth inhibition, most hits filed as inhibitors; hit rate 15% among 420,000; note: potency is the fitted concentration of half-maximal effect; nearly all actives have a fitted effect of over 55% in size
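Camptothecin absent (DMSO only). Human TDP1-complemented DT40 knockout cells, 400 cells/well, 37 °C for minimum 48 hr; ATP measured via CellTiter-Glo, 30 min dark incubation, luminescence.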
RORgamma inh = qHTS for inhibitors of ROR gamma transcriptional activity. Potency, µM (highest dose often 53.6 µM), without a hit: top-dose activity change, negative = inhibition, most hits filed as inhibitors. Nuclear receptor ROR-gamma (Mus musculus), P51450. hit rate 5.4% among 310,000. Drosophila S2 Gal4-RORgamma UAS-luciferase reporter, 20 h; note: potency is the fitted concentration of half-maximal effect; nearly all actives have a fitted effect of over 60% in size
Target sequence (P51450 whole entry, looked up, the tested form may be a part): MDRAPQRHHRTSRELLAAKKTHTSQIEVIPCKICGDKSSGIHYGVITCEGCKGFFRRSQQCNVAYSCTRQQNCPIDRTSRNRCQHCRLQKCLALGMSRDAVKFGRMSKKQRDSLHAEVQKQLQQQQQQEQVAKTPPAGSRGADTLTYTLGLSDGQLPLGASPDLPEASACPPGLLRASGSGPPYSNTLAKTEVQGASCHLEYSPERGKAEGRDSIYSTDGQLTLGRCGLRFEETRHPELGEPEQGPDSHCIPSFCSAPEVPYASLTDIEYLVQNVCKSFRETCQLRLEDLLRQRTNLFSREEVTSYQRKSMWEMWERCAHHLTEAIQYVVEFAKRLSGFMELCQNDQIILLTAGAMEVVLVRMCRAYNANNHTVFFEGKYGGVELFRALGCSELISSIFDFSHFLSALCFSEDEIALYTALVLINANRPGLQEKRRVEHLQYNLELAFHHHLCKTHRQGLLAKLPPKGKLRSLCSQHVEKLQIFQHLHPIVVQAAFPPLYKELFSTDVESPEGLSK
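Using a luciferase readout, inhibitors were identified by reduced reporter activity in Drosophila cells coexpressing a copper-inducible Gal4–ROR gamma fusion and UAS-driven Photinus luciferase, incubated 20 hr after 700 uM copper sulfate.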
Numbers without * were called inactive; u = inconclusive; x = no result shown; [ ] = remark or other dose. Unless noted, calls come from the whole dose curve; as a rule, active = well fitted curve in the direction sought with a large enough effect; inconclusive = small, poorly fitted or top-dose-only effect, or another doubt; inactive = no such curve, though single readings can be large; an effect the other way counts as inactive or inconclusive. % is set by controls: 0 for no effect and ±100 for the full control effect.

SMILES	ELG1 repair inh	DT40 TDP1 CPT	IL-1B inflam inh	Gal4-VP16 FLuc	TDP1 cell noCPT	RORgamma inh
COc1ccc(NC(=O)Cn2ncc3c2-c2ccccc2OC3)cc1Cl	x	u	x	x	15µM*	x
COc1ccc(NC(=S)N(CCC(C)C)C(C)c2ccncc2)cc1 (stereo not drawn)	-2%	-27%	-26	u	u	u
Cc1ccc(C(=O)N2CCOCC2)cc1S(=O)(=O)N1CCCCC1	8%	1%	0	-2%	-2%	-10%
C[C@]12C(=O)N(c3ccc(Cl)cc3)C(=O)N1[C@@H]1c3ccccc3OC[C@@H]1[C@H]2c1ccccc1	x	u	-2	x	23µM*	x
CC(C(=O)Nc1ccccc1)C(=O)Nc1ccccc1	26%	-1%	-5	-5%	5%	-2%
Cc1ccc(NC(=S)N2CCCC2)cc1Cl	23%	-12%	-12	u	6%	16µM*
O=c1c2ccccc2nnn1CSc1nnc(-c2cccs2)n1Cc1ccccc1	u	29µM*	u	3%	23µM*	14%
O=C(Cc1ccc(S(=O)(=O)N2CCOCC2)s1)N1CCN(S(=O)(=O)c2cccc(Cl)c2)CC1	-9%	16µM*	0	x	16µM*	x
CCCc1cc(-c2n[nH]c(=S)n2C(C)c2ccccc2)cs1 (stereo not drawn)	-1%	-26%	18	7.1µM*	-10%	7.1µM*
COc1ccc(Cl)cc1NC(=O)CSc1cn(CC(=O)N2CCCC2)c2ccccc12	x	12µM*	x	x	3.3µM*	x
COC(=O)c1nnn(-c2ccc(F)c(Cl)c2)c1C(=O)OC	6%	-5%	-15	17%	-1%	-12%
CCCCCCCCCCCCCCCCCC(=O)OC[C@@H](O)[C@H]1OC[C@H](O)[C@H]1O	x	-17%	x	4%	-18%	-6%[10 µM]
COc1ccc(OC)c(CCNC(=O)c2ccc3[nH]c(C)c(C)c3c2)c1	x	u	x	x	21µM*	x
Cc1[nH]c(=O)n(C(C)C)c(=O)c1Br	x	0%	-2	x	-11%	x
Cc1c(NS(=O)(=O)c2ccc(N)cc2)c(=O)n(-c2ccccc2)n1C	1%	6%	6	-9%	-3%	-19%
Cc1ccc(S(=O)(=O)/N=C2/NC(=O)/C(=C/c3cccnc3)S2)cc1	u	u	-3	-3%	29µM*	-16%
COc1ccc(NC(=O)CCSc2ccc(C)cc2)cc1S(=O)(=O)Nc1ccccc1Cl	u	u	24	-6%	13µM*	25%
Cc1ccc(C(=O)N/N=C\c2ccc([N+](=O)[O-])s2)cn1	u	10µM*	-5	3.2µM*	12µM*	2.8µM*
Cc1nn(Cc2ccc(Cl)c(Cl)c2)c(C)c1NC(=O)c1cc(CC(C)C)on1	u	18µM*	-2	u	23µM*	u
O=C(O)[C@@H](O)[C@@H](O)[C@H](O)C(=O)CO	x	x	x	-1%	x	6%[10 µM]
Cc1ccccc1N1C(S)=C(C#N)C(=O)NC1c1cccs1 (stereo not drawn)	7%	u	-6	-5%	u	-2%
CC1CCCN(CCCNS(=O)(=O)c2ccc3c(c2)CCN3C(=O)C2CC2)C1 (stereo not drawn)	23%	5%	0	-1%	3%	-11%
CCOC(=O)c1ccc(COc2ccc(C(C)C)cc2)o1	u	8%	5	-10%	-3%	-38%
CC(C)CN(C#N)c1nc(N2CCOCC2)nc(N2CCOCC2)n1	-22%	12µM*	-10	1%	12µM*	18%
CC(C)N(C1=N/C(=C\c2ccco2)C(=O)N1c1ccccc1)C(C)C	-5%	13µM*	14	14%	u	-21%
SMILES	ELG1 repair inh	DT40 TDP1 CPT	IL-1B inflam inh	Gal4-VP16 FLuc	TDP1 cell noCPT	RORgamma inh
COc1cccc(CNC(=O)c2ccc(C)c(NC3=NC4CS(=O)(=O)CC4S3)c2)c1 (stereo not drawn)	4%	1%	-2	7%	8%	-13%
CC(=O)Nc1c(O)[nH]c2ccccc12	3%	-16%	21	-1%[0.365 µM]	0%	-6%
CCc1cccc(C)c1NC(=O)CSc1nnc(CC)n2c1cc1occc12	x	u	x	x	18µM*	x
COc1cnc(N(C)C)nc1Sc1ccc(Cl)cc1	2%	-30%	21	-9%	-11%	25%
CC(Sc1nnc(-c2ccccc2F)n1N)C(=O)NCC1CCCO1 (stereo not drawn)	-3%	-9%	-2	x	-3%	x
CC(=O)c1c(C)[nH]c2ccc(OCC(O)CNCCc3ccccc3)cc12 (stereo not drawn)	x	u	x	x	16µM*	x
COc1ccc(CNC(=O)c2cc3c(s2)-c2c(C)cccc2OC3)cc1	x	-8%	x	x	-6%	x
COc1ccccc1NC(=O)C(=O)NCC1COc2ccccc2O1 (stereo not drawn)	10%	-7%	-5	9%	0.56µM*	32%
Cc1oc(-c2ccccc2F)nc1CS(=O)(=O)CC(=O)NCCc1ccc(Cl)cc1	x	u	x	x	-27%	x
O=C(NCc1ccccc1Br)c1cnc2sc(N3CCCCCC3)nn2c1=O	x	23µM*	x	x	4.1µM*	x
O=C(CSc1nnc(-c2cccs2)n1C1CC1)NCC1CCCO1 (stereo not drawn)	19%	0%	11	x	9%	x
Cc1cccc(C)c1Nc1c(-c2ccsc2)nc2ncccn12	11%	15µM*	4	-28%	u	u
Cc1cccc(C(=O)Nc2cccc(C(=O)OCc3cc(=O)n4nc(C(C)C)sc4n3)c2)c1	x	u	x	x	15µM*	x
CCN(CC)c1ccc2cc(C(N)=O)c(=N)oc2c1	u	-2%	-2	18%[10 µM]	-27%	15%

Assay outcomes as filed in PubChem.
